This is a sample that favours compounds with a hit; in the whole collection about 31% have one here.
CYP2C19 inhib = human CYP2C19 inhibition; AID 778; P33261; CYP2C19 Supersomes, luciferin-H EGE luminescence, 30 min; 96,000 tested, 21% active; inhibition, % at 5 µM;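 active = CYP2C19 inhibition above a set limit at 5 µM in the primary screen, cut at about 50% in these data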
Target sequence (P33261 whole entry, looked up): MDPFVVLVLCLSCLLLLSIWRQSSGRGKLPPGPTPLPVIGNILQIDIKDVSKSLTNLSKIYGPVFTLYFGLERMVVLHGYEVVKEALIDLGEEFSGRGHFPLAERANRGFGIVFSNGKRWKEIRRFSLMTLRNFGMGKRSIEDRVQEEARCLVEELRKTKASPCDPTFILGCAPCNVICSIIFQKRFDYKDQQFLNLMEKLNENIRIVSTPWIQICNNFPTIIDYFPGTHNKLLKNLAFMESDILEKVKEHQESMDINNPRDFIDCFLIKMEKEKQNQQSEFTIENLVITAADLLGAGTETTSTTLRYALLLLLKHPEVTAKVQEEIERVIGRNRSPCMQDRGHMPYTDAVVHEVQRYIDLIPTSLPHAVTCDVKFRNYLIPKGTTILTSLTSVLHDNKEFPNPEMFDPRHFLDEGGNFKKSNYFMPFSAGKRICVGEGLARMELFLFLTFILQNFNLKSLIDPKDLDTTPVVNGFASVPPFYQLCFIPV
CYP2C9 activ = CYP2C9 (human) activation; activation factor at 5 µM; AID 1024; 96,000 tested, 1.4% active; recombinant CYP2C9, luciferin-H conversion, luminescence; hits give high values; factor 1 = untreated enzyme, 0 = blocked;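 active = activation factor of 2 or more for CYP2C9 at a 5 µM dose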
PLAP activator = activates human placental alkaline phosphatase; P05187; purified PLAP enzyme, luminescent substrate read-out; hits give high values; activation fold at 20 µM; 96,000 tested, 1.2% active; in the data active = activation fold above about 2
CYP2C19 act = activators of human cytochrome P450 2C19 | P33261 | recombinant CYP2C19, luciferin-H EGE luminescence; hits give high values; 0 = fully inhibited enzyme, 1 = untreated enzyme | activation factor at 5 µM | 96,000 tested, under 10 active | AID 1025;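 active = activation factor of at least 2 at 5 µM in the primary screen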
CYP2C9 inh = blocks human cytochrome P450 2C9. 96,000 tested, 20% active. CYP2C9 Supersomes, luciferin-H conversion, luminescence. P11712. inhibition, % at 5 µM. AID 777;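 active = blocking of liver enzyme CYP2C9 beyond about 50% at 5 µM, limit read from the data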
Large screens that a line does not name were inactive.

CC1(C)CC(=O)C2=C(C1)N(c1ccc(F)cc1)C(=O)CC2c1ccsc1 (stereo not given)	CYP2C19 inhib 63
O=C(CSc1nc2ccccc2[nH]1)Nc1ccc(F)c(F)c1	CYP2C19 inhib 56, CYP2C9 inh 66
CCNC(=S)NNC(=O)c1cc(C)on1	none
CC(=O)c1ccc(OC(C)C)c(CSc2nc(O)cc(=O)[nH]2)c1	CYP2C9 inh 59
CSc1nnc(CSCc2ccc(Cl)cc2Cl)n1-c1ccccc1	CYP2C19 inhib 59, CYP2C9 inh 70
O=C(C(Cc1ccccc1)n1cccc1)N1CCc2ccccc21 (stereo not given)	none
O=C(CCCCn1c(=O)[nH]c2ccccc2c1=O)NCCC1=CCCCC1	none
Cc1ccc(C(=O)COC(=O)CNC(=O)c2ccco2)cc1	none
Cc1cc(C)nc(SCNC(=O)c2ccc(F)cc2)n1	CYP2C19 inhib 62
O=C(NCCN1CCN(c2ccccc2)CC1)C1CCN(S(=O)(=O)N2CCOCC2)CC1	none
CC1OC(Nc2ccc(OC(F)(F)F)cc2)C(O)C(O)C1O (stereo not given)	none
O=C(CSC1=Nc2ccccc2C2=NC(CC(=O)NC3CCCCC3)C(=O)N12)NCc1ccco1 (stereo not given)	none
CC(=O)NCCn1c(SCC(=O)NCCC(C)C)nc2ccccc2c1=O	CYP2C19 inhib 68.8
Cn1c(SCc2ccon2)nc2ccccc2c1=O	none
COC(=O)C1C(=O)C2=C(CC1C)NC(C)=C(C(=O)OC1CCCC1)C2c1ccc(N(C)C)cc1 (stereo not given)	CYP2C19 inhib 54.1, CYP2C9 inh 82.5
c1ccc(Cn2nnnc2C(c2cccs2)N2CCOCC2)cc1 (stereo not given)	CYP2C19 inhib 63
Cc1ccccc1NC(=O)c1sc2nc3c(c(-c4ccco4)c2c1N)CCCC3	CYP2C9 inh 63.7
COCCn1c(C)cc(C(=O)COC(=O)c2cc3c(s2)CCC3)c1C	CYP2C19 inhib 57
Cc1cc(Cl)ccc1OC(C)C(=O)NCCCCc1ccccc1 (stereo not given)	CYP2C9 inh 56
CN1CCN(CCNC(=O)c2cc3c(=O)n(C)c4ccccc4c3n2C)CC1	none
CCc1nc(SCCO)c2oc3ccccc3c2n1	CYP2C19 inhib 51.0, CYP2C9 inh 65.8
O=C(CN(C(=O)CSc1nc2ccccc2o1)c1ccccc1)NC1CCCCC1	CYP2C19 inhib 76.8
COCC(C)n1c(SCC(=O)NC(=O)Nc2ccc3c(c2)OCCO3)nc2ccccc2c1=O (stereo not given)	CYP2C19 inhib 52, CYP2C9 inh 78
CCOc1nc(NCc2ccco2)nc(Nc2ccc(OC)cc2)n1	none
Cc1ccc(S(=O)(=O)N(CC(=O)N2CCN(c3ccccc3F)CC2)C2CCCCC2)cc1	none
Cc1ccc(Cl)cc1NC(=O)CCC(=O)Nc1cc(Cl)ccc1C	none
COc1ccccc1NS(=O)(=O)c1ccc(O)c(C(N)=O)c1	CYP2C19 inhib 100
CCOC(=O)c1cc(-c2ccc(F)cc2)n(CC(=O)N2CCCC2)c1C	none
O=C1C=C(O)CC(c2cccs2)C1 (stereo not given)	none
Cc1oc(/N=C/c2ccc(Cl)cc2)c(C#N)c1C	none
CSc1nnc(-c2sccc2OCc2ccccc2)n1C	none
CCn1c(SCC(=O)Nc2ccc(C(C)=O)cc2)nc2nc3c(cc2c1=O)CCCC3	CYP2C9 inh 68
O=C(COc1ccc(S(=O)(=O)NCc2ccccc2)cc1)NCC1CCCO1 (stereo not given)	none
O=C(COc1ccc(S(=O)(=O)N2CCCC2)cc1Cl)NC1CC1	none
COc1cccc(N2CCN(Cc3cccnc3)CC2)c1	CYP2C19 inhib 67
c1cnc(SCCOc2cccc3ccccc23)nc1	CYP2C19 inhib 57
Cc1ccc(Nc2nc(N)nc(CN3CCN(C)CC3)n2)cc1	none
Cc1cnc(NC(=O)CSc2ccc(Cl)cc2)s1	CYP2C19 inhib 68.8
COc1ccccc1N1CCN(Cc2cccc(OC)c2OC)CC1	none
Oc1c(C(Nc2ccccn2)c2ccccn2)ccc2cccnc12 (stereo not given)	CYP2C9 inh 67.0 (no result: PLAP activator)
Cc1ccc(-c2nn(-c3ccccc3)cc2/C=N/NC(=O)CSc2nnc(C)n2-c2ccccc2)cc1	CYP2C9 inh 55.9
CCOC(=O)Cc1nnc(NC(=O)C(CC)Sc2nncn2C)s1 (stereo not given)	none
O=C(Nc1ncc2c(n1)-c1ccccc1OC2)c1ccccc1Cl	none
Cc1onc(-c2c(F)cccc2Cl)c1C(=O)N1CCc2ccccc2C1	CYP2C19 inhib 95.6, CYP2C9 inh 68.0
Oc1ccc(NCc2ccccc2OCc2ccccc2F)cc1	CYP2C19 inhib 51.7
Nc1nc(-c2cccnc2)nn1C(=O)COc1ccccc1	none
COc1ccccc1NS(=O)(=O)c1cc(C)ccc1C	CYP2C19 inhib 80
CN1/C(=C\C(=O)c2cccs2)Sc2ccccc21	none
CCCCC1CCC(C(=O)NCc2ccc3c(c2)OCO3)CC1 (stereo not given)	none
Cc1cc(C)nc(-n2nc(C)c3c(C)c(C)c(C)nc32)n1	none
O=C(COc1ccccc1Cl)NCc1ccncc1	CYP2C19 inhib 94, CYP2C9 inh 78
CC(C)N(C(=O)CSc1nn2c(=O)c(C(C)(C)C)nnc2s1)c1ccccc1	CYP2C19 inhib 88, CYP2C9 inh 89
CCOC(=O)N1CCC(NC(=O)C2CCCN(S(C)(=O)=O)C2)CC1 (stereo not given)	none
CCc1nc2ccccc2n1CC(=O)N1CCN(S(=O)(=O)c2cccc(C(F)(F)F)c2)CC1	none
CCOC(=O)C(CC)/C(C)=N/NC(=O)c1ccccc1[N+](=O)[O-] (stereo not given)	none
CCc1cc(/C(Cc2csc(C)n2)=N/O)c(O)cc1O	CYP2C19 inhib 55.6
N/C(=N\OC(=O)c1ccc(Cl)c(Cl)c1)c1ccccn1	none
Nc1nnc(CC(=O)N2CCCCC2)s1	none
FC(F)(F)c1cc(-c2ccco2)nc(NCc2ccccc2)n1	none
CCN(CC)CC(O)Cn1c2ccccc2c2ccccc21 (stereo not given)	none
CC(C)=CC(=O)Nc1nnc(-c2cccnc2)s1	CYP2C19 inhib 87
COc1ccc(-c2nc(N3CCOCC3)nc3n[nH]c(N)c23)cc1	none
CCCc1cc(-c2n[nH]c(C(=O)OCC)c2-c2cscn2)c(O)cc1O	CYP2C19 inhib 56, PLAP activator 2.1, CYP2C9 inh 67
CCOC(=O)N1CCN(C(=O)CN(c2cc(C(F)(F)F)ccc2Cl)S(C)(=O)=O)CC1	CYP2C19 inhib 54.5
Cc1ccc(-n2nnnc2SC(C)C(=O)Nc2ccc(Cl)cn2)cc1 (stereo not given)	none

Screens from PubChem BioAssay.
